{"source": "PubChem BioAssay (Tox21)", "note": "Inconclusive results are not listed. Where a call stands in place of a potency, no number is given. Values without a mark were called inactive. Calls of active or inactive are those of the source. Calls come from the whole dose curve; as a rule, active = well fitted curve in the direction sought with a large enough effect in the repeat runs; inconclusive = weak or mixed curves; inactive = no such curve, though single readings can be large; an effect the other way counts as inactive or inconclusive.", "data": [{"molecular_target": "Nuclear receptor subfamily 1 group I member 2 (Rattus norvegicus) (UniProt Q9R1A7)", "sequence (Q9R1A7 whole entry, looked up)": "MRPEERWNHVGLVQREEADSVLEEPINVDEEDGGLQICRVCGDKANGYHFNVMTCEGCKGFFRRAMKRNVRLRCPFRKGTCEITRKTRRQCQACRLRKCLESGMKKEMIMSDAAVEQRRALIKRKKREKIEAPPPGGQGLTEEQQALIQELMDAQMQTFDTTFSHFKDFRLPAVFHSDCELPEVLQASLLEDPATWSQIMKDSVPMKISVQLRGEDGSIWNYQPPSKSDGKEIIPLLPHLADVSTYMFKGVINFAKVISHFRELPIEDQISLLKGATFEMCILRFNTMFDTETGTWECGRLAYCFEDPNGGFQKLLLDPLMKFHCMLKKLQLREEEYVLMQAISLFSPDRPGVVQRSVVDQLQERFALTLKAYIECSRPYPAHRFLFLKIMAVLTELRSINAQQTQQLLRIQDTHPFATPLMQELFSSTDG", "assay": "Rat pregnane X receptor (rPXR) activation by small molecules, qHTS assay (AID 1346983); note: nearly all actives have a fitted effect of over 20% in size", "conditions": "rPXR luciferase reporter cells, One-Glo luminescence, 24 h; max activation: hits give high values", "method_in_brief": "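Cell-based rPXR activation assay: rPXR cells, 2,000 per well, rested 5hr at 37 C, then exposed to compounds in DMSO for 24 hr at 37 C. Luciferase activity read by One-Glo luminescence after 30 min at room temperature.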", "units": {"max activation": "%"}, "values": [{"smiles": "CCOP(=S)(OCC)Oc1cc(C)nc(C(C)C)n1", "max activation": 0.813}, {"smiles": "Nc1ccc([As](=O)(O)O)cc1", "max activation": -1.25}, {"smiles": "NNc1ccccc1", "max activation": -1.33}, {"smiles": "Oc1ccc(Cl)cc1", "max activation": 1.52}, {"smiles": "Oc1c(Br)cc(Br)cc1Br", "max activation": -2.81}, {"smiles": "O=C/C=C/c1ccccc1", "max activation": 2.2}, {"smiles": "C[C@]12CC[C@H](O)CC1=CC[C@@H]1[C@@H]2CC[C@]2(C)C(=O)CC[C@@H]12", "max activation": -3.38}, {"smiles": "C=CCN=C=S", "max activation": 0.185}]}, {"molecular_target": "Nuclear receptor subfamily 1 group I member 2 (Homo sapiens) (UniProt O75469)", "assay": "CYP3A4 induction through human pregnane X receptor (PXR) by small molecules, qHTS assay (AID 1346984); note: nearly all actives have a fitted effect of over 40% in size", "conditions": "DPX-2 HepG2 PXR, CYP3A4-luciferin luminescence, 24 h; series mostly up to 46.1 µM", "method_in_brief": "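Human PXR activation is tracked via CYP3A4 promoter-luciferase in DPX-2 (HepG2) cells. Compounds treat cells for 24hr at 37C, and luminescence is read after One-Glo.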", "values": [{"smiles": "CCCCCCCCCCCCCCCCCC(=O)O", "Potency": "inactive"}, {"smiles": "CCOP(=S)(OCC)Oc1cc(C)nc(C(C)C)n1", "Potency": "inactive"}, {"smiles": "Nc1ccc([As](=O)(O)O)cc1", "Potency": "inactive"}, {"smiles": "Oc1c(Br)cc(Br)cc1Br", "Potency": "inactive"}, {"smiles": "O=C/C=C/c1ccccc1", "Potency": "inactive"}, {"smiles": "C[C@]12CC[C@H](O)CC1=CC[C@@H]1[C@@H]2CC[C@]2(C)C(=O)CC[C@@H]12", "Potency": "inactive"}, {"smiles": "C=CCN=C=S", "Potency": "inactive"}]}, {"molecular_target": "Nuclear receptor subfamily 1 group I member 2 (Homo sapiens) (UniProt O75469)", "assay": "Human pregnane X receptor (PXR) activation by small molecules, qHTS assay (AID 1346985); note: nearly all actives have a fitted effect of over 40% in size; note: potency is the fitted concentration of half-maximal effect", "conditions": "DPX-2 HepG2 CYP3A4-luciferase, 24 h; series mostly up to 38.3 µM", "method_in_brief": "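DPX-2 cells (HepG2 co-transfected with a PXR response element and a CYP3A4-promoter luciferase construct) were seeded at 2,000 per well, rested 5 hr at 37C, then exposed to DMSO-dissolved compounds for 24 hr. Activation was read as luciferase luminescence.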", "values": [{"smiles": "CCCCCCCCCCCCCCCCCC(=O)O", "Potency": "inactive"}, {"smiles": "CCOP(=S)(OCC)Oc1cc(C)nc(C(C)C)n1", "Potency": "inactive"}, {"smiles": "Nc1ccc([As](=O)(O)O)cc1", "Potency": "inactive"}, {"smiles": "NNc1ccccc1", "Potency": "inactive"}, {"smiles": "Oc1c(Br)cc(Br)cc1Br", "Potency": "inactive"}, {"smiles": "O=C/C=C/c1ccccc1", "Potency": "inactive"}, {"smiles": "Nc1ccc(N)cc1", "Potency": "25.1 µM (active)"}, {"smiles": "C[C@]12CC[C@H](O)CC1=CC[C@@H]1[C@@H]2CC[C@]2(C)C(=O)CC[C@@H]12", "Potency": "inactive"}, {"smiles": "C=CCN=C=S", "Potency": "inactive"}]}]}
